Laboratory results published in PubChem BioAssay (NCI).
The panel holds about 83,000 compounds, 20% with a hit somewhere; the sample as a whole holds those more often.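 Single-dose data. Exposure time 48 hours. Values below 10 considered active.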 Unmarked numbers belong to inactive results. Active and inactive are the calls of the source.

Tests used:
Experiment in all cases: NCI-60 one-dose screen, 48 h (100 = growth as untreated, 0 = no growth, -100 = all killed)
Conditions in all cases: 10 µM unless noted
[1] = tested on: SK-MEL-2 melanoma
[2] = tested on: EKVX NSCLC
[3] = tested on: SN12C renal
[4] = tested on: UO-31 renal
[5] = tested on: TK-10 renal
[6] = tested on: ACHN renal
[7] = tested on: CAKI-1 renal
[8] = tested on: A498 renal
[9] = tested on: CCRF-CEM leukemia
[10] = tested on: RPMI-8226 leukemia
[11] = tested on: OVCAR-8 ovarian
[12] = tested on: OVCAR-5 ovarian
[13] = tested on: OVCAR-4 ovarian
[14] = tested on: SK-OV-3 ovarian
[15] = tested on: IGROV1 ovarian
[16] = tested on: OVCAR-3 ovarian
[17] = tested on: HS 578T breast
[18] = tested on: NCI/ADR-RES ovarian
[19] = tested on: MOLT-4 leukemia
[20] = tested on: SR leukemia

Compound	growth [1]	growth [2]	growth [3]	growth [4]	growth [5]	growth [6]	growth [7]	growth [8]	growth [9]	growth [10]	growth [11]	growth [12]	growth [13]	growth [14]	growth [15]	growth [16]	growth [17]	growth [18]	growth [19]	growth [20]
COc1ccc(C(=O)/C=C/c2ccccc2Cl)cc1S(N)(=O)=O	108%	97.3%	97.2%	84.9%	97.6%	101%	102%	119%	111%	120%	110%	99.3%	118%	110%	101%	90.7%	107%	104%	–	–
NS(=O)(=O)c1ccc(N=Nc2c(O)n(CC(=O)Nc3ccccc3Cl)c3ccccc23)cc1	9.55% (active)	38.1%	27.6%	2.95% (active)	63%	6.65% (active)	–	80.2%	50.5%	29%	1.19% (active)	56.3%	53%	36.7%	18%	21.3%	50.5%	30.4%	26.7%	26.9%
COc1ccc(C2=NN(c3ccccc3)C(c3ccc(OCc4ccccc4)c(OC)c3)C2)cc1OC (stereo not given)	86.5%	93%	100%	86.8%	120%	99.4%	88.7%	118%	–	120%	–	102%	113%	98.1%	102%	109%	94.1%	109%	–	–
COc1cc(C2CC(c3cc(OC)c(OC)c(OC)c3)=NN2C(C)=O)ccc1OCc1ccccc1 (stereo not given)	21.3%	32.6%	41.1%	8.63% (active)	32.1%	28.2%	–	55.1%	40.2%	24.2%	46.7%	59.8%	22.3%	71.3%	42.9%	41%	41%	38.4%	8.79% (active)	32.1%
CCOC(=O)/C=C/c1cccc2c1C(=O)NC(C)(c1cc3cc(Cl)ccc3oc1=O)N2 (stereo not given)	7.1% (active)	31.8%	31.5%	11.7%	46.2%	10%	–	30.3%	37.4%	17.7%	39.1%	50.4%	36.7%	-0.634% (active)	13%	34.4%	41%	22.7%	4.75% (active)	1.88% (active)
O=C(Cn1c2c(sc1=O)[C@H]1[C@@H](O)[C@@H](O)[C@H](O)[C@@H]1CS2)N1CCOCC1	100%	100%	102%	91.1%	88.2%	102%	94.7%	99.3%	–	–	108%	103%	102%	94.1%	105%	105%	93.3%	104%	118%	99.6%
NS(=O)(=O)c1ccc(-n2cc(-c3cccc(NC(=O)c4ccc(Cl)c(C(F)(F)F)c4)c3)nn2)cc1	78.3%	46.5%	34.3%	51%	48.7%	23.2%	33.2%	91.1%	28.3%	46.3%	-60.8% (active)	28.6%	44.7%	55.7%	58.6%	-4.74% (active)	32.1%	78.2%	–	–
CC12CC[C@@H]3[C@]4(C)COC(c5c(F)cccc5F)O[C@@H]4CC[C@@]3(C)[C@@H]1CC(C1=CCOC1=O)O2 (stereo not given in full)	81.2%	70.3%	66.6%	76.4%	93.5%	35%	–	106%	74.8%	40.4%	59.8%	85.6%	70.1%	77.2%	79.1%	88.1%	81.2%	59%	52.6%	55.6%
O=C(c1ccc(OCCN2CCOCC2)cc1)C1[C@H](c2ccc(Cl)cc2)[C@@H](c2ccccc2)NC12C(=O)Nc1ccc(Cl)cc12 (stereo not given in full)	35%	23.1%	13.5%	19.1%	49.7%	9.92% (active)	–	88%	31%	15.5%	39%	50.5%	48.3%	50.1%	24%	40.4%	59.1%	24.5%	-28.2% (active)	-46.3% (active)
COc1ccc(C(=O)/C=C/c2ccccc2Br)cc1S(N)(=O)=O	81.2%	-80.2% (active)	-25.6% (active)	-65.2% (active)	3.43% (active)	-97% (active)	11.8%	93.3%	6.96% (active)	-9.4% (active)	-64.5% (active)	-6.5% (active)	35.2%	69.8%	38.5%	-56.5% (active)	47%	16.1%	–	–
Cc1cc2nc3c([nH]c2cc1C)c1ccc(=O)cc1n3CCN(C)C	73.4%	76.7%	37.7%	12.5%	105%	20.4%	19.9%	111%	–	–	34%	39.8%	46.9%	63.7%	28.2%	67.3%	81.3%	33.6%	5.98% (active)	3.01% (active)
Nc1n[nH]c2cccc(C#Cc3cccc(NC(=O)c4cccc(Cl)c4)c3)c12	12.7%	44.9%	28.5%	21.5%	49.9%	18.2%	18.8%	50.4%	15%	29.9%	21.4%	–	39.9%	15.7%	21.6%	43.3%	43.2%	25.6%	–	–
COc1ccc(/C=C2\C(=N)N=C(SCc3nc4ccccc4[nH]3)NC2=O)cc1	114%	109%	103%	77.8%	149%	109%	–	119%	94.9%	95.8%	107%	119%	102%	116%	114%	110%	99.5%	104%	104%	103%
COc1ccc(C(=O)/C=C/c2ccc(Cl)c(Cl)c2)cc1S(N)(=O)=O	66.9%	24.1%	-2.78% (active)	-80.5% (active)	5.47% (active)	-69.7% (active)	-7.4% (active)	109%	12.4%	-6.75% (active)	-45.3% (active)	10.7%	–	52.5%	11.1%	-23.5% (active)	86.9%	14.8%	–	–
COc1ccc(C(=O)/C=C/c2cccc(Br)c2)cc1S(N)(=O)=O	-26% (active)	-68.4% (active)	-79.2% (active)	-91.8% (active)	-91.8% (active)	-95.2% (active)	-79.9% (active)	93.3%	–	-15.9% (active)	-95.1% (active)	-92% (active)	7.28% (active)	8.53% (active)	-33.7% (active)	-47.7% (active)	30.8%	-21.5% (active)	–	–
CCOC(=O)C(N=Nc1ccc(S(=O)(=O)N=C(N)N)cc1)C(C)=O (stereo not given)	119%	111%	101%	97.6%	88.6%	98.2%	–	102%	101%	98.5%	104%	104%	105%	138%	110%	113%	111%	113%	110%	99.4%
